Source: PubChem BioAssay
CYP2C19 activ – increases human CYP2C19 enzyme activity; activation factor at 5 µM; AID 1025; recombinant CYP2C19, luciferin-H EGE luminescence; hits give high values; 0 = fully inhibited enzyme, 1 = untreated enzyme; 96,000 tested, under 10 active;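 active means activation factor of at least 2 at 5 µM in the primary screen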;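 further: 0 = wells with 2.5 mM tranylcypromine and 1 = vehicle-only wells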
sEH act – increases human soluble epoxide hydrolase activity. activation, % at 2 µM. 91,000 compounds, 0.04% hits. purified human sEH enzymatic activity, activator screen. AID 717. P34913; in the data active means activation above about 37%
Target sequence (P34913 whole entry, looked up): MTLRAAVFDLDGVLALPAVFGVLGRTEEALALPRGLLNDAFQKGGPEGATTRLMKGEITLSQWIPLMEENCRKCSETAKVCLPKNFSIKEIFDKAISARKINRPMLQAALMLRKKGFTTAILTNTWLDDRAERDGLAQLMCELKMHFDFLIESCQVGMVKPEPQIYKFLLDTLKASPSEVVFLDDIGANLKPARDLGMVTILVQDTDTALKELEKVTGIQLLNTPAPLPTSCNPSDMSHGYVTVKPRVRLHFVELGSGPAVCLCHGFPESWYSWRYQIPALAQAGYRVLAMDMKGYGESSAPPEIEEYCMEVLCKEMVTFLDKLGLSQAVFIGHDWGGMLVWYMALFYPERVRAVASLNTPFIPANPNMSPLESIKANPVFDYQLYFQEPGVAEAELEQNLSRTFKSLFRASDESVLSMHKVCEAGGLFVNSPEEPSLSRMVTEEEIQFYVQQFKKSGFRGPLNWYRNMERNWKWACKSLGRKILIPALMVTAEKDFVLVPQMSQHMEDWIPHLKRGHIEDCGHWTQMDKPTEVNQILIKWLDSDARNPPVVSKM
CYP2C19 inhib – inhibitors of human CYP2C19; P33261; CYP2C19 Supersomes, luciferin-H EGE luminescence, 30 min; inhibition, % at 5 µM; 96,000 compounds, 21% hits;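 active means CYP2C19 inhibition above a set limit at 5 µM in the primary screen, cut at about 50% in these data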;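 further: plate controls were negative control wells for no effect and 2.5 mM tranylcypromine positive control for full effect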
sEH inhibitor – blocks human soluble epoxide hydrolase activity; P34913; recombinant human sEH enzymatic activity assay; inhibition, % at 2 µM; 91,000 compounds, 0.34% hits; AID 707; in the data active means inhibition above about 80%
CYP2C9 act – CYP2C9 (human) activation; P11712; recombinant CYP2C9, luciferin-H conversion, luminescence; hits give high values; factor 1 = untreated enzyme, 0 = blocked; activation factor at 5 µM; 96,000 compounds, 1.4% hits; AID 1024;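 active means activation factor of 2 or more for CYP2C9 at a 5 µM dose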;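 further: 0 = sulfaphenazole-blocked wells and 1 = vehicle-only wells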
CYP2C9 inhib – human CYP2C9 inhibition | CYP2C9 Supersomes, luciferin-H conversion, luminescence | AID 777 | inhibition, % at 5 µM | P11712 | 96,000 compounds, 20% hits;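 active means blocking of liver enzyme CYP2C9 beyond about 50% at 5 µM, limit read from the data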
* = called active by the depositor; . = no result given. Rows were chosen to be rich in hits. Some 27% of all compounds tested hit in one or more screens of this group.

SMILES	CYP2C19 activ	sEH act	CYP2C19 inhib	sEH inhibitor	CYP2C9 act	CYP2C9 inhib
COCCNC(=O)Cn1nc(C(F)(F)F)c(Cl)c1C	0.6	-8	40	9	0.8	19
COC(=O)COc1ccc(S(=O)(=O)Nc2ccc(C(N)=O)cc2)cc1	1.1	2	-9	0	0.9	10
COCc1nc2ccccc2n1CCCOc1ccccc1	0	9	97*	-11	0.2	78*
CCNC(=O)CCSc1nc2cc(Cl)ccc2o1	.	-3	.	8	.	.
CCOC(=O)CN(C(=O)CSc1nnc(CNc2ccc(F)cc2)n1C)c1ccccc1	0.8	18	16	-15	0.9	9
COc1cc(C)c(Cl)cc1S(=O)(=O)NCCCN1CCOCC1	0.3	8	66*	-6	1.3	-32
CN(Cc1nc(-c2ccccn2)no1)S(=O)(=O)c1ccccc1	0.4	13	64*	-19	0.8	15
c1ccc(-c2nnc(CSc3nnc(-c4cccs4)o3)o2)cc1	.	-2	.	3	.	.
Cc1cccc(N2CCN(C(=O)C3CCCN(S(=O)(=O)c4c(C)noc4C)C3)CC2)c1C (stereo not drawn)	.	-6	.	5	.	.
Cn1nc(C(F)(F)F)c(/C=N/OC(=O)c2ccccc2)c1SCc1ccccc1Cl	0.6	6	41	-5	0.6	38
CCOc1ccccc1N1CCN(CC(O)COc2ccc3c(C)cc(=O)oc3c2)CC1 (stereo not drawn)	0.8	.	20	.	0.9	15
COc1ccc(N(CC(=O)N2CCc3ccccc32)S(=O)(=O)c2c(C)nn(C)c2C)cc1	0.7	13	26	-9	0.4	60*
Oc1ccc(-c2nc3ncccn3c2Nc2ccc3c(c2)OCO3)cc1	0.6	-8	44	10	0.4	59*
Cn1c(-c2c(N)n(CCc3ccccc3)c3nc4ccccc4nc23)nc2ccccc21	0.4	2	58*	-3	0	100*
COc1ccc(C)cc1S(=O)(=O)NC1CCCCC1C (stereo not drawn)	0.1	7	85*	-8	0.1	89*
COc1ccc(SCc2noc(C(=O)NC(C)C)c2C(=O)O)cc1	0.9	4	14	2	0.5	49
N#CCC(=N)N1CCN(c2ccc(Cl)cc2)CC1	0.9	10	14	-8	0.8	18
COc1ccc(N2CCN(CC(=O)Nc3nc4c(s3)CC(C)CC4)CC2)cc1 (stereo not drawn)	0.6	.	43	.	0.4	57*
CCOC(=O)N1CCC(N2Cc3cccc(C(=O)O)c3C2=O)CC1	1	.	4	.	0.6	38
Cc1ccc(Cn2nnc3c(=O)[nH]c(C4CCN(C(=O)c5cccs5)CC4)nc32)cc1	0.5	0	45	-4	0.3	72*
Nc1nc(CN2CCN(c3ccccc3)CC2)nc(N2CCCc3ccccc32)n1	0.4	10	62*	-11	0.4	60*
O=C(CCSCCC(=O)NCc1cccs1)NCc1cccs1	0.6	.	35	.	0.4	62*
Cc1noc(C)c1COc1ccc(C(=O)OCC(=O)N2CC3(C)CC2CC(C)(C)C3)cc1 (stereo not drawn)	0.4	4	64*	0	0.5	53*
O=C(COC(=O)CCOc1ccccc1)NCc1ccco1	0.9	6	9	-6	0.6	38
CC(=O)Nc1ccc(OCC=C(Cl)Cl)cc1	0.8	-1	24	0	0.8	18
SMILES	CYP2C19 activ	sEH act	CYP2C19 inhib	sEH inhibitor	CYP2C9 act	CYP2C9 inhib
CCOC(=O)CC(=O)CSc1nc2c(cc1C#N)CCC2	0.9	6	7	-6	0.8	19
CC1(NC(=O)C23CC4CC(CC(C4)C2)C3)CCS(=O)(=O)C1 (stereo not drawn)	1	-2	-1	5	1	-4
Nc1cccc(C(=O)Nc2ccccc2Cl)c1	0.9	-5	6	6	1.1	-10
Cc1nnc(NC(=O)CSc2nc(C(C)C)nc3sc(C)c(C)c23)s1	0.8	-30	22	30	0.7	31
CCn1cc(C(=O)N2CCOCC2)c(=O)c2cc(S(=O)(=O)N(C)C)ccc21	1	.	-1	.	1	-2
Cc1nc(NC(=O)COC(=O)C(NC(=O)c2ccco2)C(C)C)c(Cl)cc1Cl (stereo not drawn)	0.1	-6	95*	8	0.8	24
COc1cc(NC(=O)C2CC(=O)NC3=C2C(=O)CCC3)c(OC)cc1Cl (stereo not drawn)	0.8	-4	17	7	0.8	19
Cc1ccc(NC(=O)c2cc(N3CCOCC3)nc3ccccc23)cc1	1	-5	4	4	0.6	36
CC(C)c1ccc(NC(=O)c2cccnc2)cc1	1	-57	0	56	0.9	14
Cc1nc(SCC(=O)Nc2ccc(F)cc2)c2oc3ccccc3c2n1	0.6	-15	40	13	0.2	84*
NC(=O)c1ccccc1N/C=C/C(=O)c1ccco1	0.4	-15	60*	18	0.7	29
CCCC(c1nnnn1CC(=O)OCC)N(Cc1cc2c(C)cc(C)cc2[nH]c1=O)C1CCCC1 (stereo not drawn)	0.7	15	28	-14	0.7	27
CC1Cc2nc(SCC(=O)Nc3ccc4c(c3)OCCO4)n(C)c(=O)c2S1 (stereo not drawn)	0.9	1	6	2	0.5	52*
CCCN1CCN(C(=O)c2cn(CC(C)C)c(=O)c3cc(OC)c(OC)cc23)CC1	1.1	3	-6	-4	0.9	11
O=C(c1cc(N2CCCCC2)nc2ccccc12)N1CCOCC1	1	-3	0	0	0.9	9
CCOC(=O)c1ccc(N2C(=O)C(O)=C(C(C)=O)C2c2ccc(O)c(OC)c2)cc1 (stereo not drawn)	0.9	.	9	.	0.2	81*
O=C(c1cccc(COCC(F)(F)C(F)F)c1)N1CCN(c2ccccc2)CC1	0.5	-11	46	16	0.6	36
COc1ccc(Nc2nc3c(c(=O)n(C)c(=O)n3C)n2CCO)cc1	1	.	3	.	0.4	59*
O=C(NCc1ccc2c(c1)OCO2)c1ccc(COc2cc(Cl)ccc2Cl)o1	0.4	-20	57*	21	0.1	94*
Cn1cnnc1SCCC(=O)Nc1ccc(Cl)cc1	.	-5	.	7	.	.
c1ccc2c(-c3nc4ncccc4o3)cccc2c1	1	20	-1	-20	3.3*	-228
COc1ccc(C(C(=O)NC2CCCCC2)N(CC2CCCO2)C(=O)C2COc3ccccc3O2)cc1OC (stereo not drawn)	.	-1	.	1	.	.
O=C(NC1CC1)C1CCN(c2ccc(S(=O)(=O)N3CCOCC3)cc2Cl)CC1	0.5	1	50	-3	0.2	78*
Cc1ccc(S(=O)(=O)N2CCOCC2)cc1C(=O)NCc1cn2ccsc2n1	1	-4	-2	6	1	-2
CCOc1ccc(Cl)cc1S(=O)(=O)n1nnc2ccccc21	0	-4	98*	3	2*	-104
COc1cccc(-c2nnc3sc(-c4ccccn4)nn23)c1	0.4	-3	63*	3	0.7	27
